Values joined by “and” are separate entries in the source; they are usually repeats but may differ in a detail not shown here. Equal entries are not always repeated. Compounds without any hit were thinned out: in the full panel of roughly 83,000, 20% have a hit.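 Cells were grown in 96-well plates and exposed to the test compound at a single concentration for 48 hours; results are reported as percent growth, with values below 10 considered active.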 Active and inactive are the calls of the source.
Test system: CAKI-1 renal
Assay: NCI-60 one-dose screen, 48 h (100 = growth as untreated, 0 = no growth, -100 = all killed)
Conditions: 10 µM unless noted

Row | Structure (SMILES) | growth
1 | O=[N+]([O-])c1ccccc1/C=N\Nc1ccccc1 | 71.9% (inactive) and 60.8% (inactive)
2 | CCN(CC)CCNc1cc(-c2cccc(OC(F)(F)F)c2)nc2ccc(N3CCCC3)cc12 | 49.1% (inactive) and 34.2% (inactive) and 23.1% (inactive)
3 | CC(=O)Nc1cc(S(=O)(=O)O)cc2cc(S(=O)(=O)O)c(N=Nc3ccccc3)c(O)c12 | 99.6% (inactive)
4 | CC(C)CNC(=O)c1ccccc1C(=O)NC1(C(=O)NCC(C)C)CCCC1 | 90.6% (inactive) and 98% (inactive)
5 | COc1cc2nc(N3CCN(C(=O)C4COc5ccccc5O4)CC3)nc(N)c2cc1OC (centres undefined) | 103% (inactive) and 82.2% (inactive) and 87.4% (inactive)
6 | O=C(Cc1cccc2ccccc12)N/N=C/c1ccc2c(c1)CCC2 | 66.1% (inactive)
7 | CC1=C(/C=C/C(C)=C/C=C/C(C)=C/C(=O)O)C(C)(C)CCC1 | 81.3% (inactive) and 87% (inactive) and 82.9% (inactive)
8 | O=C(Nc1ccc(Br)cc1)c1cc(Br)ccc1O | 5.39% (active) and 10.4% (inactive)
9 | Cc1cc(-c2ccc(NS(=O)(=O)c3ccccc3)c(C)c2)ccc1NS(=O)(=O)c1ccccc1 | 61.3% (inactive) and 98.8% (inactive)
10 | O=C(CCl)c1ccc2c(c1)Nc1ccccc1S2 | 98.4% (inactive)
11 | CC1CCCc2sc3nc(NNC(=O)c4cnccn4)n(-c4ccccc4)c(=O)c3c21 (centres undefined) | 5.81% (active) and 0.832% (active)
12 | Cc1cc(O)c(C(C)C)cc1N | 107% (inactive) and 97.4% (inactive)
13 | COc1ccc2cc3[n+](cc2c1OC)CCc1cc2c(cc1-3)OCO2 | 81.7% (inactive) and 89.8% (inactive)
14 | COc1c(/C(C)=N/N=c2sc(C(C)=O)nn2-c2ccc(Cl)cc2)c(Oc2ccccc2)c(OC)c2occc12 | 82% (inactive) and 64.5% (inactive)
15 | OC(COc1cccc2ccccc12)CN1CCN(c2ccc(Cl)cc2)CC1 (centres undefined) | 85.5% (inactive)
16 | CNc1ccc2nc3ccc(=[N+](C)C)cc-3sc2c1 | 11.2% (inactive) and 4.64% (active)
17 | CC1=NN(c2ccccc2)C(=O)C1C(=O)c1ccccc1 (centres undefined) | 95.9% (inactive)

Row | Structure (SMILES) | growth
18 | OCCN1CCN(CCO)CC1 | 104% (inactive) and 81.4% (inactive) and 120% (inactive)
19 | CC1=CCC2CC1C2(C)C (centres undefined) | 76.2% (inactive) and 82.8% (inactive)
20 | COc1cc(/C=N/Nc2nc3c([nH]2)c(=O)n(C)c(=O)n3C)ccc1O | 99.3% (inactive) and 118% (inactive)
21 | S=C(S)N1CCCC1 | 124% (inactive)
22 | CC(=O)Oc1cc(C(=O)O)cc(OC(C)=O)c1OC(C)=O | 99.5% (inactive) and 95.5% (inactive)
23 | CCN(CC)C(=O)c1cccnc1 | 97.4% (inactive)
24 | O=C(Nc1cccc(Cl)c1)c1cc2ccccc2cc1O | 3.2% (active) and -1.64% (active)
25 | Cn1c(SSc2ccc(-c3cccnc3)n2C)ccc1-c1cccnc1 | 94.3% (inactive) and 103% (inactive)
26 | CN1CCN(CCC=C2c3ccccc3Sc3ccc(S(=O)(=O)N(C)C)cc32)CC1 | 48.5% (inactive) and 94.9% (inactive)
27 | Oc1c(Cl)cc(Cl)cc1Sc1cc(Cl)cc(Cl)c1O | 17.9% (inactive) and 11.7% (inactive) and 62.8% (inactive)
28 | Cn1c(=O)n(-c2ccc(C(C)(C)C#N)cc2)c2c3cc(-c4cnc5ccccc5c4)ccc3ncc21 | 5.77% (active) and -2.85% (active)
29 | O=C(N/N=C/c1ccccc1)N/N=C/c1ccccc1 | 92.2% (inactive) and 114% (inactive)
30 | COc1ccc(-c2cn[nH]c2-c2cc(OC)c(OC)c(OC)c2)cc1N | 25.1% (inactive) and 22.9% (inactive)
31 | C1CCCCNCCC1 | 90.2% (inactive)
32 | COc1ccccc1C(C)=O | 99.5% (inactive) and 112% (inactive)
33 | NS(=O)(=O)c1cc2c(cc1Cl)NC(C(Cl)Cl)NS2(=O)=O (centres undefined) | 98.8% (inactive) and 95.4% (inactive)
34 | O=C(Oc1cccc(OC(=O)c2ccccc2)c1)c1ccccc1 | 102% (inactive) and 96.7% (inactive)

— PubChem BioAssay (NCI)
